# GALR2 agonist – GALR2 receptor agonists, primary screen, cell-based | Galanin receptor type 2 (Homo sapiens), O43603 | GALR2-expressing cells, agonist activation read-out | activation, % (no concentration beside the values) | 140,000 tested, 0.48% active | AID 803, 2007; in the data active means activation above about 5%, passing the limit was not always enough;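 further: 0% = vehicle buffer wells and 100% = reference agonist at full effect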
# PostGolgi yeast – phenotypic screen on post-Golgi transport, primary screen. post-Golgi transport phenotypic cell assay. inhibition, % at 10 µM. 98,000 tested, 0.9% active;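 further: yeast cells grown in 1536-well plates; yeast grown about 18 h at 30C before absorbance read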
# S1P2 agonist – S1P2 receptor agonists, primary screen, cell-based | activation, % at 4.5 µM | S1P2-expressing cell line, agonist reporter read-out | 97,000 tested, 0.46% active; in the data active means activation above about 16%;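 further: 0% = vehicle low control and 100% = maximal reference agonist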
# Target sequence (O95136 whole entry, looked up): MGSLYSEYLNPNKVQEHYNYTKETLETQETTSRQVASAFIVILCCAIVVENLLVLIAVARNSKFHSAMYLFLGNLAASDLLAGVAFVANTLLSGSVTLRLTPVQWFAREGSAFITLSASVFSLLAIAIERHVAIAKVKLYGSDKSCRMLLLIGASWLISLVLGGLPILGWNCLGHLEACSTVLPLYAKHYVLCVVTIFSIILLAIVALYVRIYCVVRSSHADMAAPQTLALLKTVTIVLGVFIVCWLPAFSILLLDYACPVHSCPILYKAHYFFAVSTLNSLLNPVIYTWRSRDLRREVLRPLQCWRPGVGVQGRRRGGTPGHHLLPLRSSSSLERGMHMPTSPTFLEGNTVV
# S1P2 blocker – human S1P2 receptor antagonists, primary screen, cell-based; cell-based S1P2 antagonist assay, inhibition at 5 uM; inhibition, % at 5 µM; 97,000 tested, 0.21% active; in the data active means inhibition above about 45%;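 further: CRE beta-lactamase reporter cells expressing human S1P2 stimulated with S1P; 0% = agonist at EC80 alone and 100% = agonist plus reference antagonist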
# GALR2 antag – GALR2 antagonists in receptor-expressing cells, primary screen | Galanin receptor type 2 (Homo sapiens), O43603 | antagonist mode | inhibition, % at 4 µM | 140,000 tested, 0.39% active | AID 828, 2007; in the data active means inhibition above about 27%;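 further: cells stimulated with galanin 1-16 at roughly its EC80; 0% = agonist challenge control and 100% = basal control without agonist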
# PostGolgi ctrl – growth inhibition of yeast control strain, primary screen, counter-screen for post-Golgi transport modulator project; 98,000 tested, 5% active; inhibition, % at 10 µM; efflux-deficient yeast background strain, growth absorbance A615, 16 h
# * = called active by the depositor; · = not tested or not shown. The sample as a whole holds a higher share of hits than the screen did. Unless noted, no stated cut-off is given here; in the data, active means inhibition above about 30%; inactive means the rest.
SMILES,GALR2 agonist,PostGolgi yeast,S1P2 agonist,S1P2 blocker,GALR2 antag,PostGolgi ctrl
Cc1nc(C)c(C(=O)C2=C(O)C(=O)N(CCCn3ccnc3)C2c2ccc(Cl)cc2)s1 (configuration not stated),-7,-4,-5,1,-1,0
Oc1cccc2ccc(Nc3ccccn3)nc12,-2,2,·,·,30*,15
CCc1cc2c(CN3CCN(C)CC3)cc(=O)oc2cc1O,2,9,2,19,4,14
COc1ccc(S(=O)(=O)N2CCOCC2)c(Cl)c1Cl,-1,-1,0,-6,-10,30*
Cc1ccc(CNc2cc(-c3nn4c(C)nnc4s3)ccc2C)s1,0,8,3,-30,3,32*
COc1ccc(NC(=S)Nc2cccc(S(=O)(=O)N3CCCCC3)c2)cc1,0,·,·,·,5,·
CC(=O)Nc1ccc(NC(=O)c2cccc(C(=O)OC(C)C)n2)cc1,1,-1,-3,20,1,21
O=c1c2ccccc2nc(/C=C/c2ccc([N+](=O)[O-])cc2)n1CCCO,-1,·,·,·,4,·
COc1ccc(S(=O)(=O)N2CCN(c3ccc(C)cc3C)CC2)cc1OC,-2,8,-5,21,7,17
O=C(CSc1nnc(-c2cc3ccccc3cc2O)n1Cc1ccco1)N1CCc2ccccc2C1,0,2,-3,28,-9,80*
Cc1ccc(OCCn2cc(C(=S)N3CCCC3)c3ccccc32)cc1C,-1,-6,-6,4,-2,31*
CCOc1ccc(C(=O)NC(=S)Nc2cccc(NC(=O)c3ccco3)c2)cc1[N+](=O)[O-],0,·,·,·,-8,·
Cc1ccc(-c2nc(NC(=O)CSc3nnnn3-c3ccccc3)ns2)cc1,0,5,-3,31,-7,48*
CCOc1cc(/C=N/NC(N)=S)cc(Br)c1OCc1ccccc1C,-4,3,-14,-1,9,67*
COc1cc(-c2nn3c(-c4ccccc4)nnc3s2)cc(OC)c1OC,1,-4,14,-3,9,33*
Cc1ccccc1Cc1c(C)nc2c(C(=O)NCc3ccc4c(c3)OCO4)cnn2c1C,-2,-2,-1,-3,-1,20
Cc1ccc(-c2nn(-c3cc(Cl)ccc3[N+](=O)[O-])c(=O)c3ccccc23)cc1,0,-1,-3,-9,-15,37*
CC1CCCc2sc3nc(NCc4ccco4)n4ncnc4c3c21 (configuration not stated),-1,-1,-9,-15,-4,57*
CCC(C)NC(=O)C1CCN(S(=O)(=O)CC)CC1 (configuration not stated),0,4,-5,9,-2,6
Cc1ccccc1N(C(=O)Cn1nnc(-c2cccs2)n1)C(C(=O)NCCC(C)C)c1ccco1 (configuration not stated),0,4,-3,9,-1,14
Cc1ccc(C(=O)c2cc([N+](=O)[O-])ccc2N2CCOCC2)cc1C,1,·,·,·,1,·
C=CCOc1c(Br)cc(CNc2ccc(NC(=O)C(C)C)c(OC)c2)cc1OCC,-2,·,·,·,-2,·
Clc1ccc(Cc2nc(-c3cccnc3)no2)cc1,-3,-10,-4,-5,8,-8
C/C(=N\OC(=O)NC(C)C)c1sc(-c2ccccc2)nc1C,-1,-3,-7,17,0,18
COc1ccc(C(=O)CCc2nc3ccccc3s2)cc1,-1,·,·,·,-1,·
SMILES,GALR2 agonist,PostGolgi yeast,S1P2 agonist,S1P2 blocker,GALR2 antag,PostGolgi ctrl
CCOc1cc(NC(=O)c2ccccc2C)c(OCC)cc1NC(=O)C1=Cc2ccccc2OC1,-4,-1,-9,-36,4,1
COc1ccccc1-c1c(C#N)c(N)nc2c1CCc1ccccc1-2,5.7*,·,·,·,12,·
Cc1cc(NC(=O)CCCS(=O)(=O)c2nc(-c3cccs3)cc(C(F)(F)F)n2)no1,0,13,-5,25,26,35*
COC(=O)CSc1nnnn1-c1cccc2ccccc12,-2,1,-3,3,-10,-2
C=CCNC(=O)c1ccc2nc(-c3ccccc3)c(-c3ccccc3)nc2c1,-3,8,-5,-7,-5,36*
Cc1cc(-c2nnc3n2N=C(C(C)(C)C)CS3)n[nH]1,-2,-1,-8,-15,8,34*
Cc1ccc(Cl)cc1N1CCN(C(=O)c2cc3c(=O)[nH]c4ccccc4c3n2C)CC1,-1,·,·,·,-6,·
C=CCNC(=O)/C(C#N)=C/c1c(C)nn(-c2ccccc2)c1Cl,0,·,·,·,13,·
Cc1ccc([N+](=O)[O-])cc1N(CC(=O)Nc1ccc(S(=O)(=O)Nc2cccc(C(F)(F)F)c2)cc1)S(C)(=O)=O,-1,·,·,·,-8,·
CC1CN(C(=O)c2ccccc2)c2ccccc2NC1=O (configuration not stated),-3,·,·,·,5,·
Cn1nc(C(=O)N2CCOCC2)c2ccccc2c1=O,-4,·,-3,-4,1,·
Cc1nn2c(-c3ccncc3)nnc2c2ccccc12,0,11,-3,-28,-7,64*
CCc1c(C)nc2cc(-c3cc(OC)cc(OC)c3)nn2c1N1CCCC1,0,1,6,-17,5,43*
COc1ccc(-c2cc(N)n(S(=O)(=O)c3c(F)c(F)c(F)c(F)c3F)n2)cc1OC,-2,104*,6,15,28*,68*
CCN1CCCC1CN(Cc1cc2ccc(C)cc2[nH]c1=O)C(=S)Nc1cccc(OC)c1 (configuration not stated),-1,·,·,·,8,·
COc1ccc(-c2nsc3c(SCC(=O)Nc4cc(C)ccc4C)ncnc23)cc1,0,-1,-3,10,-5,0
Cc1cc(C)n(-c2ccc(C(=O)C(C#N)c3nc4ccccc4n3C)cc2)n1 (configuration not stated),-1,13,0,33,1,33*
COc1cc(C(=O)N2CCC(n3c(C)nc4cc(F)ccc43)CC2)cc(OC)c1OC,-2,·,-5,-28,11,·
COc1ccc(C(=O)Nc2ccc(Cl)cc2C(=O)N2CCCC(C)C2)cc1 (configuration not stated),-2,65*,-3,-12,3,16
COc1cc(OC)cc(-c2nc3ccccc3c(=O)n2OC(=O)c2ccc(C)c(C)c2)c1,2,·,·,·,16,·
COCCNC(=O)c1cc2c(=O)n(C)c3ccccc3c2n1C,-1,-8,-4,7,7,-1
COc1ccc(-c2nnc(Sc3nc4ccccc4o3)c3ccccc23)cc1,-1,-2,-8,7,3,46*
O=C(CN(c1ccc(F)cc1)S(=O)(=O)c1ccc2c(c1)OCCO2)NCC1CCCO1 (configuration not stated),-3,-5,-3,2,4,33*
CCOC(=O)c1c(-c2ccccc2)csc1NC(=O)c1cc(S(=O)(=O)N2CCOCC2)ccc1C,0,·,·,·,11,·
O=c1cc2c(nn1Cc1ccc(Cl)cc1)-c1ccccc1CC2,0,-3,-3,17,-11,48*
CCOc1ccc(Br)cc1S(=O)(=O)Nc1ccc(C(=O)Nc2ccc(C)cc2)cc1,-2,·,·,·,6,·

# Screens from PubChem BioAssay.
